Results published in PubChem BioAssay AID485346 (Sanford-Burnham Center for Chemical Genomics, 2010).
In all, about 330,000 compounds went through this assay and about 10,000 (3%) were called active. The list comes from a sample in which actives are over-represented; it also holds similar structures and randomly drawn compounds. Values without a mark were called inactive.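 The calls were made as follows: active = inhibition of at least 50% at 8 µM in the primary screen; inactive = the rest.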

biological target: Protein Mdm4 (Homo sapiens) + E3 ubiquitin-protein ligase Mdm2 (Homo sapiens) (UniProt O15151+Q00987); assay: disruptors of Mdm2/MdmX RING complex – cell-based, luminescence, split luciferase, SaOS-2, uHTS, primary screen (AID 485346); conditions: SaOS-2 split-luciferase Mdm2/MdmX complementation, at 8 µM, hits give high values
Sequence (O15151 whole entry, looked up): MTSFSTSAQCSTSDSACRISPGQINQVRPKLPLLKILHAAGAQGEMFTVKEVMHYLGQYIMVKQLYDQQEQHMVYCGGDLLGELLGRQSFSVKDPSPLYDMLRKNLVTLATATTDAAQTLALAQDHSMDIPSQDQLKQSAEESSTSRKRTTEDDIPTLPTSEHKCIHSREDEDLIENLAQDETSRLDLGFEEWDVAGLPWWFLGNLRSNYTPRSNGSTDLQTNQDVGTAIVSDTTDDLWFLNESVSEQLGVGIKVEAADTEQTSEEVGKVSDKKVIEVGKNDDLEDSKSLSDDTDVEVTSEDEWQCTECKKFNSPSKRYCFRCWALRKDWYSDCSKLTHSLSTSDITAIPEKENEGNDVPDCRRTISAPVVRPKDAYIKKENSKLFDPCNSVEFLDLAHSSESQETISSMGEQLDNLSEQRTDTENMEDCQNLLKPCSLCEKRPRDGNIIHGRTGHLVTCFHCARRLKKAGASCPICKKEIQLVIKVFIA
Sequence (Q00987 whole entry, looked up): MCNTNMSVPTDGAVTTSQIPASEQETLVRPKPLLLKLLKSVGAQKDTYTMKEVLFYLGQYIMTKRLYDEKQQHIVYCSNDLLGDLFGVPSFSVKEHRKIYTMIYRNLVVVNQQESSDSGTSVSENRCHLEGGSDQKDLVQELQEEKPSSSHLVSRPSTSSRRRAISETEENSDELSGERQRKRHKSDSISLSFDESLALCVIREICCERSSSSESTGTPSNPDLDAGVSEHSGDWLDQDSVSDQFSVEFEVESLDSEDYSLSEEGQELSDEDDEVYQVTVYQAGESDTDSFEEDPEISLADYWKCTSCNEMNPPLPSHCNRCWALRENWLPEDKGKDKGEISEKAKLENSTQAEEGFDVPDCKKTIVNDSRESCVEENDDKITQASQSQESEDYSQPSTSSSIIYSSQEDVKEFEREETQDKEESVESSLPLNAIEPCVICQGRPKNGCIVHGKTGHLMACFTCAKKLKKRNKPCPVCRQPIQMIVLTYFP

SMILES | inhibition
Cc1ccc(C)c(N2CCN(S(=O)(=O)c3c(C)[nH]c(C)c3C(=O)N3CCCC3)CC2)c1 | 5.45%
O=C(Nc1ccc(Br)cc1)c1cccc(NC(=O)C2C3CC4OC(=O)C2C4C3)c1 (stereo not given) | 8.16%
O=c1c(-c2cccc(Cl)c2)c[nH]n1-c1ccccc1 | -13.8%
Cc1ccc(NC(=O)Cn2nnc(C(=O)NCc3ccco3)c2N)c(C)c1 | 11.7%
Cc1nn2c(NCCN(C)C)c3c(nc2c1-c1ccccc1)CCC3 | 1.13%
CCOc1ccc(-n2c(O)c(/C=N/Nc3nc(C)cc(C)n3)c3ccccc3c2=O)cc1 | 65.3% (active)
C/C(=N\Nc1nc(Nc2ccccc2)nc(N2CCOCC2)n1)c1cccs1 | 46.5%
COc1ccccc1/C=N/Nc1nc(C)c(C(C)=O)s1 | -49.5%
Cc1cc(C(=O)CCl)c(C)n1CC1COc2ccccc2O1 (stereo not given) | 78.9% (active)
O=C(CCCCCn1c(=S)[nH]c2cc3c(cc2c1=O)OCO3)N1CCN(c2ccc(F)cc2)CC1 | 53.5% (active)
Cc1cc(C)n2nc(C(=O)OCC(=O)N(CCC#N)c3ccc(F)cc3)nc2n1 | 11.4%
CCOc1ccc(CN2CCN(Cc3ccc4cc(F)ccc4n3)CC2CCO)cc1 (stereo not given) | -16.3%
COC(=O)CCCCCN1C(=O)NC(c2ccc(-c3ccccc3)cc2)C(C(=O)OCc2ccccc2)=C1C (stereo not given) | 22.2%
CCN(CC)C(CNC(=O)CSc1nnnn1-c1cccc(F)c1)c1ccco1 (stereo not given) | -4.51%
Cc1ccc(NC(=O)CC2C(=O)N(Cc3ccccc3)C(=S)N2NC(=O)c2cccc(F)c2)c(C)c1 (stereo not given) | 6.53%
Cc1nc(C)c(C(=O)N(c2ccc(C)c(C)c2)C(C(=O)NCc2ccco2)c2ccccc2)s1 (stereo not given) | -6.49%
O=C(CCc1ccc(S(=O)(=O)N2CCOCC2)cc1)NN=C1CCCCCCC1 | 21.1%
Cc1cccc(CNS(=O)(=O)c2ccc(-c3cnc(C4CC4)o3)cc2)c1 | 35.8%
NC(=O)CCC(NS(=O)(=O)c1ccc(Cl)cc1)C(=O)NCc1ccccc1Cl (stereo not given) | 20.8%
Cc1ccoc1C(=O)Nc1cccc(Oc2ccccc2)c1 | -66.5%
Cc1nnc(NC(=O)c2ccc3nccnc3c2)s1 | 6.88%
Cc1ccccc1NC(=O)CSc1nc2ccc(Nc3nc(N4CCOCC4)nc(N4CCOCC4)n3)cc2s1 | 80.5% (active)
OCCNCc1cccc(OCc2ccccc2Cl)c1 | 20.6%
COc1ccc(-c2cn3ccc(C)cc3n2)cc1 | 33.6%
Brc1ccccc1/C=N/Nc1nc2ccccc2o1 | 36.2%
CC(C)Cc1nc(Nc2ccc(S(=O)(=O)N3CCCC3)cc2)c2nnn(Cc3ccccc3)c2n1 | 68.6% (active)
COc1ccc(C(C(=O)NC2CCCCC2)N(C(=O)c2snc(C(N)=O)c2N)c2ccccc2OC)cc1 (stereo not given) | 23.2%

SMILES | inhibition
C/C=C/c1ccc(OCCCCN2CCC(C)CC2)c(OC)c1 | -26%
COc1ccc(OC)c(NC(=O)c2ccc3c(c2)CCN3S(C)(=O)=O)c1 | 15.2%
O=C(NCC1CCCO1)c1ccc2ccccc2n1 (stereo not given) | -19.2%
CC(C)(C)NS(=O)(=O)CC12CCC(CC1=O)C2(C)C (stereo not given) | 8.21%
CC1CCN(C(=O)c2ccc3c(c2)NC(=O)CN3)CC1 | 13%
COc1cccc(/C=N/Nc2ccc(Cl)nn2)c1 | -64.5%
Cc1cnc(C(=O)N2CCCC(N3CCN(c4ccccc4F)CC3)C2)cn1 (stereo not given) | 1.8%
O=C(CCc1ccccc1)Nc1ccc(NC(=O)C2CCCCC2)nc1 | 11%
Cc1c(NC(=O)CSc2nnnn2-c2ccc(C(=O)O)cc2)c(=O)n(-c2ccccc2)n1C | 11%
CCOc1ccc(CN2CCC(n3nccc3NC(=O)C3CC3)CC2)cc1CO | 20%
COc1ccc(OCC(=O)NNC(=O)C2CCC2)cc1 | 4.55%
CCC12CN3CC(CC)(CN(C1)C31C(=O)N(C)c3ccc(C)cc31)C2=O (stereo not given) | 5.2%
CCOc1cc(-c2cc(-c3ccc(NC(C)=O)cc3)nc(N)c2C#N)ccc1O | 62.3% (active)
CC[C@]1(C(=O)OC)[C@H]2C(=O)N(C)C(=O)[C@H]2[C@H]2CN(C)C(=NCc3ccccc3)N21 | 15.5%
Cc1cc(C)cc(OCC(=O)Nc2cc(NC(=O)COc3cc(C)cc(C)c3)cc(C(=O)O)c2)c1 | 5.1%
COc1c(C)c2c(c(O)c1C/C=C(\C)CCC(=O)O)C(=O)OC2 | 97.1% (active)
C=CCC[C@@H](Cc1ccc(F)cc1)C(=O)OC[C@@H](C)NC(=O)[C@H](CC=C)CC(=O)N(CCO)Cc1ccccc1 | 24%
CCOC(=O)c1ccc(NC(=O)c2c(NCc3ccccc3)[nH]c(=O)[nH]c2=O)cc1 | 73.2% (active)
COC(=O)Cc1ccc(OCC(=O)NC2CCCC2)cc1 | 8.06%
C=CCOCCN(C)C1=NS(=O)(=O)c2ccccc21 | 5.66%
Cc1ccc(CC(=O)N(C)CC(=O)N(CC(C)C)c2c(N)n(CC(C)C)c(=O)[nH]c2=O)cc1C | -20.2%
Cc1cc(NC(=O)/C=C/C(=O)N(CC(=O)NC2CCCC2)c2ccc(F)cc2)no1 | -19.5%
C=CCn1c(-c2ccccc2OCC)n[nH]c1=S | 18.7%
O=C(CC1CCCCC1)NCc1ccc(F)cc1 | -13.5%
COc1ccc(C2CC(c3cccs3)=NN2c2ccc(F)cc2)cc1OC (stereo not given) | -3.01%
OCC[C@H]1C[C@H](O)[C@@H](O)[C@]2(Cc3ccccc3CO2)O1 | -20.7%
CCN(CC)S(=O)(=O)c1ccc(Cl)c(NC(=O)c2ccncc2)c1 | 11.7%

SMILES | inhibition
COc1ccc(C2c3c(C)nn(-c4ccccc4)c3NC(=O)N2c2ccccc2)cc1 (stereo not given) | 9.76%
CCOC(=O)c1ccc(N2C(=O)CC(N(C)Cc3ccccc3)C2=O)cc1 (stereo not given) | -7.46%
COc1ccc(OCC(=O)Nc2ccc(NC(=O)c3ccco3)c(C)c2)cc1 | -0.739%
Cc1cccc(NC(=O)Nc2cccc(Oc3c(F)c(F)c(F)c(F)c3F)c2)c1 | 74.3% (active)
COc1ccc(/C=C/C(=O)Nc2ccc(C34CC5CC(CC(O)(C5)C3)C4)cc2)cc1OC | 59.1% (active)
CCN1C(=O)c2cccc3c(S(=O)(=O)Nc4ccccc4O)ccc1c23 | 62.5% (active)
C/C=C/C=C/C(=O)O | 19.9%
CCNC(=O)c1c(O)c2cccc3c2n(c1=O)CC3 | 80.5% (active)
Cc1cc(C)nc(N2CCC(C(=O)Nc3ccc4c(c3)OCCO4)CC2)n1 | 15.6%
COc1ccc(C(=O)CSc2nnc(NC(=O)C3CC(=O)N(c4cccc(OC)c4)C3)s2)cc1 (stereo not given) | -12.2%
O=C(CSc1nc2ccc(Nc3nc(N4CCOCC4)nc(N4CCOCC4)n3)cc2s1)NCc1ccco1 | 20.3%
CCOc1cc(N2CCOCC2)c(OCC)cc1NC(=O)COc1cccc(Cl)c1 | -4.41%
CCOc1cc(CNCc2ccccn2)ccc1OCC(=O)NC(C)(C)C | -2.81%
Cn1nccc1C(=O)NC1CCCc2c1cnn2-c1ccc(F)cc1F (stereo not given) | 26.9%
CCOC(=O)N1CCN(C(=O)c2ccc(S(=O)(=O)Nc3cccc(C(F)(F)F)c3)cc2)CC1 | 5.75%
COc1ccc(C2CC(c3cccs3)=NN2c2nc(C)c(C(C)=O)s2)cc1OC (stereo not given) | 67.5% (active)
CCCCCCc1ccc(O)cc1O | 26.2%
O=C(CCCCCN1C(=O)c2cccc3cccc(c23)C1=O)NCc1ccco1 | 2.52%
O=C1NC(c2ccccc2)Oc2ccccc21 (stereo not given) | 12.9%
COc1ccc2nc(NC(=O)NC3CCCCC3)sc2c1 | -142%
O=C(O)CN(Cc1ccco1)S(=O)(=O)c1ccc(F)cc1 | -22%
O=C(/C=C/c1ccc(OCc2c(F)cccc2Cl)cc1)N1CCOCC1 | 88.9% (active)
Cc1nonc1C1CCCN1Cc1nc(-c2ccc(F)cc2F)oc1C (stereo not given) | 29.7%
CC(C)n1cnc2c(Nc3cccc(Cl)c3)nc(N(CCO)CCCO)nc21 | 88.9% (active)
C/C(=N\NC(=O)Cc1ccc(Br)cc1)c1cccnc1 | 9.71%
O=C(N[C@@H](Cc1ccccc1)C(=O)OCc1ccccc1)c1nc[nH]c1C(=O)NC1CCNCC1 | 20.5%
